This is one part of a sample in which hits are shown more often than they occur.
RBX1-CUL1 inh: inhibitors of human ROC1-CUL1 ubiquitin ligase activity | E3 ubiquitin-protein ligase RBX1 (Homo sapiens) + Cullin-1 (Homo sapiens), P62877+Q13616 | in vitro K48 di-Ub FRET, acceptor:donor ratio, 45 min | inhibition, % at 10 µM | 140,000 tested, 0.6% active | AID 1347404, 2020; in the data active = inhibition above about 25%
Each line names hits and unclear results; the compound was inactive in the other large screens.

COc1cc(/C=C2/C(=O)NN(c3ccc(C)c(C)c3)C2=O)ccc1OCC(=O)N1CCOCC1	none
O=C(Cc1cccnc1)NC1CCCc2c1cnn2-c1cc(F)cc(F)c1 (stereo unspecified)	none
O=C1C2C(c3ccc(Br)cc3)OC3(C(=O)c4ccccc4C3=O)C2C(=O)N1c1ccc([N+](=O)[O-])cc1 (stereo unspecified)	none
O=C(Cc1ccc(N2CCNC2=O)cc1)NCCN1Cc2ccccc2OC(c2ccccc2F)C1 (stereo unspecified)	none
CCCCC(=O)Oc1ccc(O)c(C(C)(C)C)c1	none
Fc1ccc(-c2nn3c(-c4ccco4)nnc3s2)cc1	none
CN1C(=O)C2C(=NC(=O)CC2c2cccc(O)c2)N(C)C1=O (stereo unspecified)	none
COc1ccc(C(=O)CSc2cc(C)nc(SCc3ccc(Cl)cc3)n2)cc1	none
COC(=O)c1cc2n[nH]nc2cc1OC	none
Cc1ccccc1NC(=O)CC1Nc2ccccc2NC1=O (stereo unspecified)	none
O=C(CN1C(=O)c2ccccc2C1=O)Nc1ccc(I)cc1	none
COc1ccccc1C1CC(=O)N=C(C)C1C(=O)OC1CCCCCC1 (stereo unspecified)	none
CCCCn1c(=O)nc2n(-c3cc(OC)ccc3OC)c3ccccc3cc-2c1=O	none
CC(C)(CO)NCc1ccc2c(c1)OCO2	none
COC(=O)CN=CCC(=O)c1ccc(-c2ccccc2)cc1	none
COC(=O)c1c(-c2ccc(F)cc2)csc1NC(=O)c1ccc(F)cc1	none
CC(C)Cc1ccc(C(C)C(=O)Nc2ccc(F)cc2)cc1 (stereo unspecified)	none
O=C1NN(c2cccc(F)c2)C(=O)/C1=C/c1ccc(-c2ccc(Cl)cc2)o1	none
O=C(O)c1cc(NC2(c3ccccc3)C(=O)c3ccccc3C2=O)ccc1Cl	none
Cc1ccc(-c2nn3c(N)c(C=C4C=Nc5ccccc54)c(=O)nc3s2)cc1	none
CCC(C)NC(=O)c1c2c(nc3ccccc13)C(=O)N(C1CCCCC1)C2 (stereo unspecified)	none
CC(C)c1ccc(/C=C2\SC(=O)N(Cc3ccc(F)cc3)C2=O)cc1	none
O=C(c1ccccc1)c1ccccc1Nc1nc(Cl)nc(Cl)n1	none
O=C(O)c1cccc(-c2ccc(/C=c3/sc4n(c3=O)C(c3cccc(F)c3)C3=C(N=4)c4ccccc4CC3)o2)c1 (stereo unspecified)	RBX1-CUL1 inh 73
CCCCC1C(=O)N=C2CC(c3ccccc3)CC(=O)C2C1=O (stereo unspecified)	RBX1-CUL1 inh 28
O=c1[nH]ncc2[nH]nc(-c3ccccc3)c12	none
O=C(O)Cn1cc(/C=C2\SC(=Nc3ccccc3)N(c3ccccc3)C2=O)c2ccccc21	RBX1-CUL1 inh 97
CCOc1ccc2nc3cc(NC(=O)c4ccco4)ccc3c(N)c2c1	RBX1-CUL1 inh 97.4
Cc1ccc(N2NC(=O)/C(=C/c3ccccc3OCc3ccccc3)C2=O)cc1Cl	none
CCOc1cc(Br)c(Br)c(/C=C2\SC(=S)N(CC(=O)O)C2=O)c1O	RBX1-CUL1 inh 28
Clc1cccc(COc2cccc3c2Oc2nc4ccccc4nc2O3)c1	none
CC1=C(C#N)C(=O)N(CCc2ccccc2)C(=O)/C1=C/c1ccc(-c2ccc(S(N)(=O)=O)cc2)o1	RBX1-CUL1 inh 26
